The campaign covered roughly 5,500 compounds. About 2,000 (36%) were called active. Another 18% or so got no clear call; they are omitted. Cut-off read from the data, not from the text of the source: active = normalized growth mostly below about 0.91 (no sharp cut-off); inconclusive = no clear call, values can overlap the other calls; inactive = mostly above about 0.92. Some of the results follow.
Assay: chemical genetic growth profiling, strain panel (AID 1159580);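 note: tested at 20 µM; growth read once vehicle control cultures reached saturation at 30 °C; 1 = growth at the plate median or of vehicle wells; lower values mean less growth of the strain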
Conditions: S. cerevisiae deletion strains, growth OD

Measured: normalized growth

CC1(C)CCCC2(C)C3C1[C@@H](O)C2(C)C[C@H]3O (stereo not given in full)
inactive: locus YAL021C, strain ccr4, hits give low values 1.01 | locus YAL026C, strain drs2, hits give low values 1.04 | locus YAL030W, strain snc1, hits give low values 0.993 | locus YBL061C, strain skt5, hits give low values 1.01 | locus YBR009C, strain hhf1, hits give low values 1.03 | locus YBR023C, strain chs3, hits give low values 1.01 | locus YBR171W, strain sec66, hits give low values 1.04 | locus YBR231C, strain swc5, hits give low values 1.03 | locus YBR279W, strain paf1, hits give low values 1.03 | locus YCL011C, strain gbp2, hits give low values 1.03 | locus YCL016C, strain dcc1, hits give low values 1 | locus YCL061C, strain MRC1, hits give low values 1.02 | locus YCL069W, strain vba3, hits give low values 1.02 | locus YCR088W, strain abp1, hits give low values 1.03 | locus YDL005C, strain med2, hits give low values 1.03 | locus YDL040C, strain nat1, hits give low values 1.01 | locus YDR001C, strain nth1, hits give low values 1.03 | locus YDR069C, strain doa4, hits give low values 0.992 | locus YDR137W, strain rgp1, hits give low values 0.973 | locus YDR159W, strain sac3, hits give low values 0.991 | locus YDR195W, strain ref2 1.02 | locus YDR297W, strain sur2, hits give low values 0.985 | locus YDR334W, strain swr1, hits give low values 1.03 | locus YDR335W, strain msn5, hits give low values 0.995 | locus YDR392W, strain spt3, hits give low values 0.941 | locus YEL003W, strain gim4, hits give low values 1.03 | locus YEL037C, strain rad23, hits give low values 1.03 | locus YEL061C, strain CIN8 (second series), hits give low values 1.03 | locus YER015W, strain faa2, hits give low values 1.03 | locus YER016W, strain bim1, hits give low values 1.01 | locus YER111C, strain swi4, hits give low values 1.03 | locus YER155C, strain BEM2 (second series), hits give low values 1.02 | locus YFR010W, strain ubp6, hits give low values 1.04 | locus YGL167C, strain pmr1, hits give low values 1.01 | locus YGL173C, strain kem1, hits give low values 1.03 | locus YGL227W, strain vid30, hits give low values 1.03 | locus YGL240W, strain doc1, hits give low values 1 | locus YGL253W, strain hxk2, hits give low values 1.03 | locus YHR013C, strain ard1, hits give low values 1.04 | locus YHR027C, strain rpn1, hits give low values 0.998 | locus YHR030C, strain SLT2, hits give low values 0.976 | locus YHR079C, strain IRE1, hits give low values 0.983 | locus YHR142W, strain chs7, hits give low values 1.01 | locus YJL092W, strain hpr5, hits give low values 1.03 | locus YJL095W, strain BCK1 (second series), hits give low values 0.988 | locus YJL095W, strain BCK1, hits give low values 1 | locus YJL115W, strain asf1, hits give low values 1.03 | locus YJL129C, strain trk1, hits give low values 1.05 | locus YJL154C, strain vps35, hits give low values 1.02 | locus YJL164C, strain tpk1, hits give low values 1.01 | locus YJL166W, strain qcr8, hits give low values 1.04 | locus YJL187C, strain SWE1, hits give low values 0.985 | locus YJR066W, strain TOR1, hits give low values 0.923 | locus YKL160W, strain elf1, hits give low values 0.986 | locus YKR026C, strain gcn3, hits give low values 1.02 | locus YKR091W, strain srl3, hits give low values 1.02 | locus YLL001W, strain dnm1, hits give low values 0.994 | locus YLL026W, hits give low values 1.01 | locus YLL041C, strain sdh2, hits give low values 0.995 | locus YLR027C, strain aat2, hits give low values 1 | locus YLR113W, strain HOG1, hits give low values 1.05 | locus YLR221C, strain rsa3, hits give low values 1.02 | locus YLR258W, strain gsy2, hits give low values 1.01 | locus YLR262C, strain YPT6 (second series), hits give low values 1.04 | locus YLR320W, strain mms22, hits give low values 1.07 | locus YLR342W, strain FKS1, hits give low values 1.02 | locus YLR357W, strain rsc2, hits give low values 1.04 | locus YLR370C, strain arc18, hits give low values 1.01 | locus YLR384C, strain iki3, hits give low values 1.02 | locus YML120C, strain ndi1, hits give low values 1.01 | locus YMR058W, strain fet3, hits give low values 1.03 | locus YMR125W, strain sto1, hits give low values 1.04 | locus YMR129W, hits give low values 1.03 | locus YMR205C, strain PFK2, hits give low values 1.01 | locus YMR231W, strain pep5, hits give low values 1.03 | locus YNL071W, strain lat1, hits give low values 1.02 | locus YNL183C, strain NPR1, hits give low values 0.963 | locus YNL209W, strain ssb2, hits give low values 0.997 | locus YNL248C, strain rpa49, hits give low values 0.996 | locus YNL322C, strain KRE1 (second series), hits give low values 1.01 | locus YNR049C, strain mso1, hits give low values 0.993 | locus YOR001W, strain rrp6, hits give low values 1 | locus YOR070C, strain gyp1, hits give low values 1 | locus YOR080W, strain dia2, hits give low values 1.01 | locus YOR083W, strain WHI5, hits give low values 0.999 | locus YOR106W, strain vam3, hits give low values 0.985 | locus YOR231W, strain MKK1, hits give low values 0.977 | locus YOR265W, strain rbl2, hits give low values 1 | locus YOR270C, strain vph1, hits give low values 1.08 | locus YOR290C, strain snf2, hits give low values 0.985 | locus YPL051W, strain arl3, hits give low values 1 | locus YPL078C, strain atp4, hits give low values 1.01 | locus YPL106C, strain sse1, hits give low values 1.06 | locus YPL240C, strain hsp82, hits give low values 0.987 | locus YPL256C, strain CLN2, hits give low values 1

Reference: PubChem BioAssay AID1159580 (chemical genetic matrix, 2015)
